Data as given in paper PMC7862700, “An all-to-all approach to the identification of sequence-specific readers for epigenetic DNA modifications on cytosine”.

What was measured:
Assay in all cases: DAPPL (digital affinity profiling via proximity ligation, sequencing); 10 mM Tris-HCl pH 7.5, 50 mM NaCl, 1 mM DTT, 4% glycerol, room temperature, 30 min; GST-TFs on glutathione beads, 16-mer random dsDNA library, 0.1% formaldehyde crosslink after washing; high values mean tight binding
[1] = biological target: T1, FEV (Homo sapiens, UniProt Q99581 1-238); conditions: protein: recombinant; tags: N-terminal GST; dsDNA, one strand shown
T1 sequence: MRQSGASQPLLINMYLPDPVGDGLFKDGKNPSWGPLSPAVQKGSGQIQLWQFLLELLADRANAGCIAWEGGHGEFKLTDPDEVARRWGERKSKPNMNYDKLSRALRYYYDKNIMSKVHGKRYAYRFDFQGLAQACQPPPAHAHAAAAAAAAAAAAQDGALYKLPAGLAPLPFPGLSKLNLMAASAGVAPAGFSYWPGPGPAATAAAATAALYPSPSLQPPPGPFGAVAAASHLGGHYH
How it was run: (§1)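 Sequencing on an Illumina NextSeq500 followed washing, crosslinking with 0.1% formaldehyde, proximity ligation (BsaI/T4 ligase, 1 h, 37 °C) and PCR amplification of pools that had been incubated for 30 min at room temperature with 200 nmole of a random double-stranded 16-mer DNA library in Tris/NaCl/DTT/glycerol buffer. Each pool held DNA-barcoded human transcription factors, expressed in yeast as GST fusions and captured on glutathione beads, plus a tag-only sample. Binding signal is a hexamer's read frequency for a factor divided by its frequency in the tag-only sample.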

[2] = biological target: ETV5 (Homo sapiens, UniProt P41161 1-510); conditions: protein: recombinant; tags: N-terminal GST; dsDNA, one strand shown
How it was run: as §1

[3] = biological target: HSF1 (Homo sapiens, UniProt Q00613 1-529); conditions: protein: recombinant; tags: N-terminal GST; chain copies: 3; dsDNA, one strand shown
How it was run: as §1

[4] = biological target: T2, SPIC (Homo sapiens, UniProt Q8N5J4 1-248); conditions: protein: recombinant; tags: N-terminal GST; dsDNA, one strand shown
T2 sequence: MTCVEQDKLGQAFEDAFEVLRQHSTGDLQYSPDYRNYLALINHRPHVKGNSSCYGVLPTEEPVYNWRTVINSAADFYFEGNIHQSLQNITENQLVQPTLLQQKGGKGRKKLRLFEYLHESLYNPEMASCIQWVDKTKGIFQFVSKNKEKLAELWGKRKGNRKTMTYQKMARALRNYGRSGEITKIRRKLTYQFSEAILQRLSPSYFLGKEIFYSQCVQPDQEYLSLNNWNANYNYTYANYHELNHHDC
How it was run: as §1

[5] = biological target: ELF4 (Homo sapiens, UniProt Q99607 1-663); conditions: protein: recombinant; tags: N-terminal GST; dsDNA, one strand shown
How it was run: as §1

[6] = biological target: T3, ELK4 (Homo sapiens, UniProt P28324-2 1-405); conditions: protein: recombinant; tags: N-terminal GST; dsDNA, one strand shown
T3 sequence: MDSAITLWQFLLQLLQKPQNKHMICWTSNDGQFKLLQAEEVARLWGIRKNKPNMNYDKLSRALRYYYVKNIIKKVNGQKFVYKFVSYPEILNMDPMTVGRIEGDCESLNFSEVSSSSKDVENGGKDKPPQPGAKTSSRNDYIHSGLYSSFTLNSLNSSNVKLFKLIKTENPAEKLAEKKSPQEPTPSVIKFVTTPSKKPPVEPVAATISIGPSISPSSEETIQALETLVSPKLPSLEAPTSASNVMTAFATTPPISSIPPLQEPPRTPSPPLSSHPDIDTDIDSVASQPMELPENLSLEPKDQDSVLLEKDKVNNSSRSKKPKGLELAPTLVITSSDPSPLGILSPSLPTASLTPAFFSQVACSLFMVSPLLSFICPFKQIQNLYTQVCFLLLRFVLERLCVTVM
How it was run: as §1

[7] = biological target: T4, ETV2 (Homo sapiens, UniProt O00321 1-342); conditions: protein: recombinant; tags: N-terminal GST; dsDNA, one strand shown
T4 sequence: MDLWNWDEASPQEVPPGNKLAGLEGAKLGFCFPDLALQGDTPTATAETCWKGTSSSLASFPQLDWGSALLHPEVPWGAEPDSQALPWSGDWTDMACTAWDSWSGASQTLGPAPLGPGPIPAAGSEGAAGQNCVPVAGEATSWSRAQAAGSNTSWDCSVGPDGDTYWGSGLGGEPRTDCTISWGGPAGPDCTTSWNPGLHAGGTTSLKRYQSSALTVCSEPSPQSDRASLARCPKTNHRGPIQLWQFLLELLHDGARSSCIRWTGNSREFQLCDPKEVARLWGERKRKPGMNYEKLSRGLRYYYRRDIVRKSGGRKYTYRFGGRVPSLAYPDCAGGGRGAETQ
How it was run: as §1

[8] = biological target: T5, ELF3 (Homo sapiens, UniProt P78545 1-371); conditions: protein: recombinant; tags: N-terminal GST; dsDNA, one strand shown
T5 sequence: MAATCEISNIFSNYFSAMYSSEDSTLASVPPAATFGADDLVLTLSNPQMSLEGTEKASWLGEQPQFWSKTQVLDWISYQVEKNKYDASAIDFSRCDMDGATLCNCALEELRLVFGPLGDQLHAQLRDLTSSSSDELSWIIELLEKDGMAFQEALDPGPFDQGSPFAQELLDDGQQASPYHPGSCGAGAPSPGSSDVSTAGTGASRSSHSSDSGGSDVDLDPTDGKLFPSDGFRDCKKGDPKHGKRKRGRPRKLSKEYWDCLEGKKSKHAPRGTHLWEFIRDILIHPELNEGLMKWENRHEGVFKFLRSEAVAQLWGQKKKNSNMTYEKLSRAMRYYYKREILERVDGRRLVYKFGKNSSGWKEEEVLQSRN
How it was run: as §1

[9] = biological target: CRX (Homo sapiens, UniProt O43186 1-299); conditions: protein: recombinant; tags: N-terminal GST; dsDNA, one strand shown
How it was run: as §1

[10] = biological target: ETV1 (Homo sapiens, UniProt P50549 1-477); conditions: protein: recombinant; tags: N-terminal GST; dsDNA, one strand shown
How it was run: as §1

[11] = biological target: T6, ERF (Homo sapiens, UniProt P50548 1-548); conditions: protein: recombinant; tags: N-terminal GST; dsDNA, one strand shown
T6 sequence: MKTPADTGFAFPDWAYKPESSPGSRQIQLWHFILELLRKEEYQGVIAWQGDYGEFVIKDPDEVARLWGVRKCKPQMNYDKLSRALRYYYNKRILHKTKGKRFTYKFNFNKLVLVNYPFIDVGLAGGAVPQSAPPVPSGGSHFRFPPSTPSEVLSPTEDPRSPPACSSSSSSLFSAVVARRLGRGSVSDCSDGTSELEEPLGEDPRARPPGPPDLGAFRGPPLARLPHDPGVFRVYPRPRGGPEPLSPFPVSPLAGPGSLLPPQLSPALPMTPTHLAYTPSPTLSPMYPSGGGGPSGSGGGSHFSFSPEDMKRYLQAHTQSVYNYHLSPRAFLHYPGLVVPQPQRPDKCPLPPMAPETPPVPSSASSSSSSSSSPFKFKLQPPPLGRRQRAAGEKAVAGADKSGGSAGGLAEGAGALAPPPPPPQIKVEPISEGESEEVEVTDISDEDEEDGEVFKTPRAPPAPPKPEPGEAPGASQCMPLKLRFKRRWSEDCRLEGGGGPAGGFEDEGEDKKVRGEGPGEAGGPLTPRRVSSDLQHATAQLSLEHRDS
How it was run: as §1

[12] = biological target: T7, ETS2 (Homo sapiens, UniProt P15036 1-469); conditions: protein: recombinant; tags: N-terminal GST; dsDNA, one strand shown
T7 sequence: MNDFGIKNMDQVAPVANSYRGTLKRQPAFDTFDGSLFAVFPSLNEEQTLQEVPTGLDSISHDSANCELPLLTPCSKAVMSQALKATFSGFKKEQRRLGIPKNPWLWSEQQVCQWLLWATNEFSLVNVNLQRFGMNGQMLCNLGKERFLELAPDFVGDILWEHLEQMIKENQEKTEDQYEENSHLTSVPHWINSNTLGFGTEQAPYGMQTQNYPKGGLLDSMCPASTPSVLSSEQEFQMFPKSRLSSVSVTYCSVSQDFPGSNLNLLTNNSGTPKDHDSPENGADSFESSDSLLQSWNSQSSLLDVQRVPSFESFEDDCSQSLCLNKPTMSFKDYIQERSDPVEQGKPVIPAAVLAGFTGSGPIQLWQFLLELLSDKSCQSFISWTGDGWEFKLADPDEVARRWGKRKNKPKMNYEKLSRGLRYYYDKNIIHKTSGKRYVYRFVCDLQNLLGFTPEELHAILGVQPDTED
How it was run: as §1

[13] = biological target: T8, SPDEF (Homo sapiens, UniProt O95238 1-335); conditions: protein: recombinant; tags: N-terminal GST; dsDNA, one strand shown
T8 sequence: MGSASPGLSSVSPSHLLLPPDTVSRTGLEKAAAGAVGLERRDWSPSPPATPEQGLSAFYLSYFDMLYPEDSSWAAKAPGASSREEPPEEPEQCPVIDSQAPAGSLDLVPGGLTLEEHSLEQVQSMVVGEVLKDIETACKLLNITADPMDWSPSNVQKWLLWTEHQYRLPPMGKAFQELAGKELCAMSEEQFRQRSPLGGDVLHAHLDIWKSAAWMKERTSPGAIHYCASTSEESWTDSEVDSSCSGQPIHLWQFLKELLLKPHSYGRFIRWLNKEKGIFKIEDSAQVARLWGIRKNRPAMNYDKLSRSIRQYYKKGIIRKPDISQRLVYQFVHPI
How it was run: as §1

[14] = biological target: T9, ETV7 (Homo sapiens, UniProt Q9Y603 1-341); conditions: protein: recombinant; tags: N-terminal GST; dsDNA, one strand shown
T9 sequence: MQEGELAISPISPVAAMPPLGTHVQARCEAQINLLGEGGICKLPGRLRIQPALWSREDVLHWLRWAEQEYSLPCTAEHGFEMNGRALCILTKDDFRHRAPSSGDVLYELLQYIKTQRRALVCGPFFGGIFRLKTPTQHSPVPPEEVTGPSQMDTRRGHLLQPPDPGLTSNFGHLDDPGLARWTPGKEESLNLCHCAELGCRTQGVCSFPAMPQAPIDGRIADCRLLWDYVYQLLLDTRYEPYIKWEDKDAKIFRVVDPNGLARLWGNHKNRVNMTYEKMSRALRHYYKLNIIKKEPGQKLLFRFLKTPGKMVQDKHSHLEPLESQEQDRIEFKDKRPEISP
How it was run: as §1

[15] = biological target: T10, ELF5 (Homo sapiens, UniProt Q9UKW6-2 1-255); conditions: protein: recombinant; tags: N-terminal GST; dsDNA, one strand shown
T10 sequence: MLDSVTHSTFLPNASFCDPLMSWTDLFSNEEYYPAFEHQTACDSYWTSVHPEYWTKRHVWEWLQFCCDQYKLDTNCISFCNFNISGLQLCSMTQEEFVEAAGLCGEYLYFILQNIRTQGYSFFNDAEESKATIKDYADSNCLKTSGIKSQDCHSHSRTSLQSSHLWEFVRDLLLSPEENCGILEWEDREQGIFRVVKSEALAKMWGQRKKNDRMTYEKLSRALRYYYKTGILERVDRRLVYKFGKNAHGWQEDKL
How it was run: as §1

[16] = biological target: T11, ETV3 (Homo sapiens, UniProt P41162-2 1-143); conditions: protein: recombinant; tags: N-terminal GST; dsDNA, one strand shown
T11 sequence: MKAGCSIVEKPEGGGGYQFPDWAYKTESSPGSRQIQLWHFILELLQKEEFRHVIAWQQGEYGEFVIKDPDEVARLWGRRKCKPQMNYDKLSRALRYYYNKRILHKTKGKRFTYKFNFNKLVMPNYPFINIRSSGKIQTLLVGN
How it was run: as §1

[17] = biological target: ETV6 (Homo sapiens, UniProt P41212 1-452); conditions: protein: recombinant; tags: N-terminal GST; dsDNA, one strand shown
How it was run: as §1

Sequence of ELF4 (Q99607 whole entry): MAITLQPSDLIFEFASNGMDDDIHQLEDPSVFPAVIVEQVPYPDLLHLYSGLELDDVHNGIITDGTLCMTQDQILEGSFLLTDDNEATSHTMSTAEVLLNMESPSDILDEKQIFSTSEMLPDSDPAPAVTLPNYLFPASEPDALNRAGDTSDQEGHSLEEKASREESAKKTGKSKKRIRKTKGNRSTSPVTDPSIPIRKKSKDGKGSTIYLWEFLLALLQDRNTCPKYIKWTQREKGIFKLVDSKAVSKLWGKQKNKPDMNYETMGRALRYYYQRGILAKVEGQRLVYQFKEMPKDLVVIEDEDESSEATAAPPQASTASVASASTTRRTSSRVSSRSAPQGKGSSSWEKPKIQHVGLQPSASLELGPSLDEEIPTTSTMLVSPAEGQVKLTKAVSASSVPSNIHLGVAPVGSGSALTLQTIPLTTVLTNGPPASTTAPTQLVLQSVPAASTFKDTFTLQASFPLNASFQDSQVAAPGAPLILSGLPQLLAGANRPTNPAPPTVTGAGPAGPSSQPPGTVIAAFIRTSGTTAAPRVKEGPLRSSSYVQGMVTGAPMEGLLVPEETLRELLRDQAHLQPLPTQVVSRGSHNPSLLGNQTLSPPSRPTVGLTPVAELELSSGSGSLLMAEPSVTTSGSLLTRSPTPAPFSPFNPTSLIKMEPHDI
Sequence of CRX (O43186 whole entry): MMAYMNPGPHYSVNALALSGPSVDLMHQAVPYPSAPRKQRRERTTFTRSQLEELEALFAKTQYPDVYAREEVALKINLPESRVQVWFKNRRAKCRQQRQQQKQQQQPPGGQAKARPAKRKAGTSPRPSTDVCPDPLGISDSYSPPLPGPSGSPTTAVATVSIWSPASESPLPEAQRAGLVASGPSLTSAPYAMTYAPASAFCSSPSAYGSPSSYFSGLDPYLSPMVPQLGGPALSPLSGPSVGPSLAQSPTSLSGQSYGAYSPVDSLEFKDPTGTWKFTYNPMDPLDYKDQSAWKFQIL
Sequence of ETV1 (P50549 whole entry): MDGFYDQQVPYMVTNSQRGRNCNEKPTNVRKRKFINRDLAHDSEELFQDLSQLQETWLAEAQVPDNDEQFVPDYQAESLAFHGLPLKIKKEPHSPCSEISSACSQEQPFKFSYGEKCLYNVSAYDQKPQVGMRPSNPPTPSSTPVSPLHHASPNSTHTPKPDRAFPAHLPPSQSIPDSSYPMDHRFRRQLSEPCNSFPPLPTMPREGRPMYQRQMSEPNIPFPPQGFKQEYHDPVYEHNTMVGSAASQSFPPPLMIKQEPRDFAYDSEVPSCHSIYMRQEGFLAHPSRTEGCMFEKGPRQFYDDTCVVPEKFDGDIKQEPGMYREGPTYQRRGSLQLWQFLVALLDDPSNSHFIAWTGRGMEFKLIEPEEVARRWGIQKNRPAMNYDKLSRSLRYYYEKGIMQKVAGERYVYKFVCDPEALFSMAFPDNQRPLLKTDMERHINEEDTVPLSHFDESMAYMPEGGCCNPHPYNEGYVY
Sequence of ETV5 (P41161 whole entry): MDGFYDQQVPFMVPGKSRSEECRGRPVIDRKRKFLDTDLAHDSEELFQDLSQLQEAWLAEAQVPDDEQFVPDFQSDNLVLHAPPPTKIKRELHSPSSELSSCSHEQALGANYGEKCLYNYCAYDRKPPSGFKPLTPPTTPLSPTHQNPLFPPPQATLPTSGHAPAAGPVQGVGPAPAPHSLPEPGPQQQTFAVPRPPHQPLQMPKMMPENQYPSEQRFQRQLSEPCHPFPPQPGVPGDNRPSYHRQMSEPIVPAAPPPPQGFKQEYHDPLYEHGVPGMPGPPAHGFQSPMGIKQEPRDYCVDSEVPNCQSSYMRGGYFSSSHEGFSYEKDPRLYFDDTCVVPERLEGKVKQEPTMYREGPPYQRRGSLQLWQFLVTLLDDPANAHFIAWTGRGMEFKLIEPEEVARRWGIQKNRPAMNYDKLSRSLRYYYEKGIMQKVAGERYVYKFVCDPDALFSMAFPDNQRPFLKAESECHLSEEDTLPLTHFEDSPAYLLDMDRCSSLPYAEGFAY
Sequence of ETV6 (P41212 whole entry): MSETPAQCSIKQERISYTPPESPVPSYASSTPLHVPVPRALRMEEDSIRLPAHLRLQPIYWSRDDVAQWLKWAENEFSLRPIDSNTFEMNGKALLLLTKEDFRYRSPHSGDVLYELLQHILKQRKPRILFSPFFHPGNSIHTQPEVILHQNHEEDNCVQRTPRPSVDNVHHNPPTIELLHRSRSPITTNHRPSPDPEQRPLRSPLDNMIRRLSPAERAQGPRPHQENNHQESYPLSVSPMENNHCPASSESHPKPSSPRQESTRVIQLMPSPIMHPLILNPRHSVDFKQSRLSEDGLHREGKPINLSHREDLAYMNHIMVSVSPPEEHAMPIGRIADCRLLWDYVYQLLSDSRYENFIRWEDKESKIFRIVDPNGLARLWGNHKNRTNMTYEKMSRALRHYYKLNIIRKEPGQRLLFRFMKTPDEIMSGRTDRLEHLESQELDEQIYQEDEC
Sequence of HSF1 (Q00613 whole entry): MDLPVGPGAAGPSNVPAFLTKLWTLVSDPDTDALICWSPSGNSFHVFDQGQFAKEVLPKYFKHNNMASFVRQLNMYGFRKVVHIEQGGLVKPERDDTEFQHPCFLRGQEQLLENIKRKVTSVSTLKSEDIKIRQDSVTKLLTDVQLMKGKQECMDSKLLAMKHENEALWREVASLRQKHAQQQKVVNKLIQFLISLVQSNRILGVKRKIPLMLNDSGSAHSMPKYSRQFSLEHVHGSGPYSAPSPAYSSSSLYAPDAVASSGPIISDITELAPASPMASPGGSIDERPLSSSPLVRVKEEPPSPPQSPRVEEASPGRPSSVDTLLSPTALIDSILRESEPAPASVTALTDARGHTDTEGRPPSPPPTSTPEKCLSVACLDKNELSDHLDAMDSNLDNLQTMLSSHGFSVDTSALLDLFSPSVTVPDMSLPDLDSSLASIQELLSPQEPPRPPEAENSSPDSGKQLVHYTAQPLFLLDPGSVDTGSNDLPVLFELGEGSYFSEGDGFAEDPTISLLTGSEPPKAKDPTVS

TTTGAG
binding signal [1]: 1.03 fold enrichment (6-mer frequency, TF over GST control)
binding signal [2]: 1.02 fold enrichment (6-mer frequency, TF over GST control)
binding signal [3]: 1.1 fold enrichment (6-mer frequency, TF over GST control)
binding signal [4]: 1.36 fold enrichment (6-mer frequency, TF over GST control)
binding signal [5]: 1.02 fold enrichment (6-mer frequency, TF over GST control)
binding signal [6]: 1.23 fold enrichment (6-mer frequency, TF over GST control)
binding signal [7]: 1.04 fold enrichment (6-mer frequency, TF over GST control)
binding signal [8]: 1.08 fold enrichment (6-mer frequency, TF over GST control)
binding signal [9]: 1.23 fold enrichment (6-mer frequency, TF over GST control)
binding signal [10]: 1.14 fold enrichment (6-mer frequency, TF over GST control)
binding signal [11]: 1.13 fold enrichment (6-mer frequency, TF over GST control)
binding signal [12]: 1.08 fold enrichment (6-mer frequency, TF over GST control)
binding signal [13]: 1.04 fold enrichment (6-mer frequency, TF over GST control)
binding signal [14]: 1.1 fold enrichment (6-mer frequency, TF over GST control)
binding signal [15]: 1.03 fold enrichment (6-mer frequency, TF over GST control)
binding signal [16]: 1.22 fold enrichment (6-mer frequency, TF over GST control)
binding signal [17]: 1.02 fold enrichment (6-mer frequency, TF over GST control)
